According to PubChem BioAssay:
Activity calls are given as the source filed them. Unless noted, no rule for the calls is given here.

Assays:
[1] = HepG2 liver cancer cell viability effects, profiling panel, resazurin fluorescence, 24 h, PK04 Diversity Set (AID 1172); details: higher = more signal
[2] = basal S. cerevisiae growth modulation, no modifier, primary screen, OD600, strain BY4716, 24 h, basal condition (AID 1173); details: OD600, 24 h, higher = more signal, called active from +8 up or from −8 down
[3] = MM1S myeloma cell viability, profiling panel, resazurin fluorescence, basal, 24 h, PK04 Diversity Set (AID 1174); details: higher = more signal, called active from +8 up or from −8 down;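 also: MM1S multiple myeloma cell line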
[4] = target: Dihydroorotate dehydrogenase (quinone), mitochondrial (Plasmodium falciparum (isolate 3D7)) (UniProt Q08210); test: PfDHODH enzyme inhibitors, primary screen, biochemical, C-terminal His tag, absorbance 600 nm (AID 1175); details: DCIP absorbance 600 nm, higher = more signal, called active from +8 up or from −8 down;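 also: recombinant parasite enzyme with a five histidine tag at its C terminus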
Dihydroorotate dehydrogenase (quinone), mitochondrial (Plasmodium falciparum (isolate 3D7)), sequence (Q08210 whole entry, looked up): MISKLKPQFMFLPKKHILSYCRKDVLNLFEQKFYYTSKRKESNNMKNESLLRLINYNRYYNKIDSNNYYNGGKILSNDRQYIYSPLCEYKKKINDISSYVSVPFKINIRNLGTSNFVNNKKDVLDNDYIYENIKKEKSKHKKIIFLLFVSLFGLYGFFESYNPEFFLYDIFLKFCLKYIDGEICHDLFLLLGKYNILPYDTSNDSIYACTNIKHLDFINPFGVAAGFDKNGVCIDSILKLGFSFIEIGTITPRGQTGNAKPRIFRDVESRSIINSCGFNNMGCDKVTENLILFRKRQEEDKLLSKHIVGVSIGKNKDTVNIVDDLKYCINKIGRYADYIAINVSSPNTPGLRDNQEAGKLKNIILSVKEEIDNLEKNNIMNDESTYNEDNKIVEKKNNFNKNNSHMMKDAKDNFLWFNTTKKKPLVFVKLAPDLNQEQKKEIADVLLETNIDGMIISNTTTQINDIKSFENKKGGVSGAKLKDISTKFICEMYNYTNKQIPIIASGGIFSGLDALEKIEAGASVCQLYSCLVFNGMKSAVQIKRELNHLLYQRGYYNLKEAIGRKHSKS

[5] = P. aeruginosa biofilm formation inhibitors, primary screen, strain PAO1, LB-PBS medium, absorbance 600 nm (AID 1176); details: P. aeruginosa PAO1 growth/biofilm, A600, 12 h; higher = more signal
[6] = S. cerevisiae RM11-1a growth modifiers, primary screen, strain RM11-1a, OD600, basal, 24 h (AID 1177); details: OD600, 24 h, higher = more signal, called active from +8 up or from −8 down;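 also: cultures grown under basal conditions with no added stressor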
[7] = E. coli acrAB mutant growth effects, primary screen, E. coli filamentation inducers, strain DRC39, OD650, 24 h (AID 1178); details: higher = more signal, called active from +8 up or from −8 down;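 also: growth measured as culture turbidity by optical density at 650 nm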
[8] = E. coli acrAB mutant growth effects, primary screen, E. coli filamentation inducers, strain DRC39, OD650, 48 h (AID 1179);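 also: screen aims at cell division blockers that make cells filament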; details: E. coli DRC39 delta-acrAB growth, higher = more signal, called active from +8 up or from −8 down
[9] = RPMI8226 myeloma cell viability, profiling panel, resazurin fluorescence, basal, 24 h, PK04 Diversity Set (AID 1180); details: higher = more signal;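 also: RPMI8826 multiple myeloma cell line at 5000 cells per well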
[10] = target: E3 ubiquitin-protein ligase XIAP (Homo sapiens) (UniProt P98170); test: XIAP binders, primary screen, biophysical, small-molecule microarray, fluorescence 635 nm (AID 1181); details: small-molecule microarray binding, higher = more signal;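 also: score merges 667 nm emission and signal to noise over triplicate slides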
E3 ubiquitin-protein ligase XIAP (Homo sapiens), sequence (P98170 whole entry, looked up): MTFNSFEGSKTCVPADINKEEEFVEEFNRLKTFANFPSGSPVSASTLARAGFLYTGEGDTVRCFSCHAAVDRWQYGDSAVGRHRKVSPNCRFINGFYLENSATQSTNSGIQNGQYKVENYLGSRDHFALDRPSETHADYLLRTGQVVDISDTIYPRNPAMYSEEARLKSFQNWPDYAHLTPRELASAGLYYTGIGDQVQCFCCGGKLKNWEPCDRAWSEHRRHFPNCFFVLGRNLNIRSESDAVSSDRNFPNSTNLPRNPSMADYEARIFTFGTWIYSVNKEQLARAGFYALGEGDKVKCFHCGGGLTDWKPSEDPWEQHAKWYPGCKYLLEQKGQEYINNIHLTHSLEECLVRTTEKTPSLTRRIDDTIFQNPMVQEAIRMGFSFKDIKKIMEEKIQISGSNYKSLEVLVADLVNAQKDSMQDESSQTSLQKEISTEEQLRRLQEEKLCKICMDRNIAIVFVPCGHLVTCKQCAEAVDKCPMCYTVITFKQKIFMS

[11] = system: XIP peptide (Xip251-270) binding; test: small-molecule binders of XIP peptide, primary screen, biochemical, small-molecule microarray, fluorescence 635/667 nm, 0.1 µg/mL protein (AID 1182); details: fluorescent protein binding, 635 nm, higher = more signal, called active from +8 up or from −8 down
XIP peptide (Xip251-270) = test: small-molecule binders of XIP peptide, primary screen, biochemical, small-molecule microarray, fluorescence 635/667 nm, 0.5 µg/mL protein (AID 1183); details: small-molecule microarray binding, fluorescence 635 nm; higher = more signal
[12] = Plasmodium falciparum growth inhibition, primary screen, strain 3D7, DAPI fluorescence, 100 nL (AID 1184);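 also: parasites grown inside human red blood cells in medium with human serum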; details: P. falciparum 3D7 growth, 3 d, higher = more signal
[13] = target: Homeobox protein Hox-A13 (Mus musculus) (UniProt Q62424); test: inhibitors of HoxA13-DNA binding, primary screen, biochemical, fluorescence polarization, labeled oligonucleotide (AID 1185); details: 15 min, higher = more signal, called active from +8 up or from −8 down
Homeobox protein Hox-A13 (Mus musculus), sequence (Q62424 whole entry, looked up): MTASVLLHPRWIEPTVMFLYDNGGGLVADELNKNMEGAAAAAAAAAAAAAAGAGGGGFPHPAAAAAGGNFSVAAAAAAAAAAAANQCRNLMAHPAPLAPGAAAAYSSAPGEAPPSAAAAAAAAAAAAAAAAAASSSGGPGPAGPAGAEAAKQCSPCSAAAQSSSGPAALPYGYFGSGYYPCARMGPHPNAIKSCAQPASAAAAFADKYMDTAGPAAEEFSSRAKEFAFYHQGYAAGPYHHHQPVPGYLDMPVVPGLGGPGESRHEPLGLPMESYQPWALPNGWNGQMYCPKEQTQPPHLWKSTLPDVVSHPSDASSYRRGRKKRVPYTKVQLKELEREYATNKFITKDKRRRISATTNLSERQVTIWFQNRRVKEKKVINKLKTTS

[14] = inhibitors of hydroxyurea-induced Chk1 phosphorylation, primary screen, imaging, HeLa, phospho-Chk1 antibody, percent positive cells (AID 1186); details: hydroxyurea-induced phospho-Chk1 immunofluorescence imaging, higher = more signal
[15] = inhibitors of hydroxyurea-induced Chk1 phosphorylation, primary screen, imaging, HeLa, phospho-Chk1 nuclear intensity (AID 1187); details: hydroxyurea-induced phospho-Chk1 immunofluorescence imaging, higher = more signal

| Structure (SMILES) | z-score [1] | z-score [2] | z-score [3] | composite z-score [4] | z-score [5] | z-score [6] | z-score [7] | z-score [8] | z-score [9] | composite z-score [10] | composite z-score [11] | composite z-score (XIP peptide (Xip251-270)) | z-score [12] | z-score [13] | z-score [14] | z-score [15] |
| --- | --- | --- | --- | --- | --- | --- | --- | --- | --- | --- | --- | --- | --- | --- | --- | --- |
| COCCOC(=O)N1C(=O)[C@@]2(c3cc(C#CC4=CCCCC4)ccc31)[C@H](C(=O)Nc1nc3ccccc3s1)[C@H]1C(=O)O[C@H](c3ccccc3)[C@H](c3ccccc3)N1[C@@H]2c1ccc(OCCO)cc1 | 0.366 | 1.05 (inactive) | 0.295 (inactive) | 0.0498 (inactive) | 4.33 (inactive) | 2.51 (inactive) | -1.26 (inactive) | -2.09 (inactive) | -0.0984 | -0.106 | -0.555 (inactive) | 0.467 | -1.52 | 3.78 (inactive) | -0.0093 (inactive) | 0.303 (inactive) |
| CCCCN1CC=CC23O[C@@H]4C=CCOC(=O)[C@@H]4[C@H]2C(=O)N(CCCCCO)[C@@H]3C1=O (stereo partly specified) | 0.371 | 0.0133 (inactive) | -0.86 (inactive) | -0.165 (inactive) | 0.91 (inactive) | -0.176 (inactive) | -0.967 (inactive) | -0.982 (inactive) | -0.531 | 0.327 | -0.338 (inactive) | 0.0889 | -0.198 | -3.39 (inactive) | -0.0035 (inactive) | -0.504 (inactive) |
| COc1ccc(C(=O)Nc2ccc(CN3C(=O)[C@@]4(O[C@@H](CCO)[C@H]([Si](C)(C)c5ccc(OC)cc5)[C@H]4C)c4ccccc43)cc2)cc1 | -4.21 | -3.8 (inactive) | -9.13 (active) | -0.851 (inactive) | 2.25 (inactive) | 3.08 (inactive) | 1.53 (inactive) | -0.0036 (inactive) | -5.97 | -0.172 | 0.264 (inactive) | 0.758 | -2.74 | -1.17 (inactive) | -0.0822 (inactive) | -0.0421 (inactive) |
| CN(C)CCCCCCNC(=O)[C@@H]1C[C@@H]2C(=O)N[C@@H](CCCCN)C(=O)N2[C@@H]1c1cccc(OCCO)c1 | -0.205 | -0.707 (inactive) | 0.364 (inactive) | -1.12 (inactive) | 1.29 (inactive) | -2.27 (inactive) | 0.731 (inactive) | -0.199 (inactive) | 0.393 | 3.31 | 3.64 (inactive) | 0.944 | 0.0037 | -1.47 (inactive) | -1.14 (inactive) | -0.785 (inactive) |
| CC(=O)n1cc(C(O)C2C=CC3C(=O)N(C)C(=O)C3N2Nc2ccccc2)c2ccccc21 (stereo unspecified) | 0.362 | 0.125 (inactive) | -1.2 (inactive) | 0.0365 (inactive) | 1.07 (inactive) | 0.135 (inactive) | -0.321 (inactive) | -0.306 (inactive) | -1.11 | 0.229 | 0.144 (inactive) | 0.383 | 0.413 | -3.76 (inactive) | -0.47 (inactive) | -0.987 (inactive) |
| [N-]=[N+]=Nc1ccccc1C[C@]1(C(N)=O)N=C(c2ccc(OCCCO)cc2)O[C@H]1c1ccccc1 | 0.329 | -0.936 (inactive) | -1.02 (inactive) | 0.667 (inactive) | 1.16 (inactive) | 1.33 (inactive) | 0.0314 (inactive) | -0.665 (inactive) | -1.03 | -0.108 | -0.254 (inactive) | 0.537 | -0.98 | -7.09 (inactive) | 0.0195 (inactive) | -0.54 (inactive) |
| C=C(COC)/C(=C/C[C@@H](OC(C)=O)c1ccc(OCCO)cc1)c1cc(C(=O)OC)ccc1OC | 0.453 | 0.166 (inactive) | -0.252 (inactive) | -0.72 (inactive) | 0.862 (inactive) | 0.303 (inactive) | 0.193 (inactive) | 0.0514 (inactive) | -0.395 | -0.353 | 2.57 (inactive) | 0.762 | -3.06 | -4.45 (inactive) | -0.307 (inactive) | -0.333 (inactive) |
| CCC(CC)C(O)C1C=CC2C(=O)N(C)C(=O)C2N1Nc1ccccc1 (stereo unspecified) | -0.138 | -0.692 (inactive) | -0.193 (inactive) | -0.546 (inactive) | 1.12 (inactive) | -0.0874 (inactive) | -0.53 (inactive) | -0.662 (inactive) | 0.257 | 0.661 | 0.544 (inactive) | 0.758 | 0.865 | -3.63 (inactive) | -0.0753 (inactive) | 0.0501 (inactive) |
| CN1C(=O)C2C=CC(C(O)C3CC=CCC3)N(NC(=O)OC(C)(C)C)C2C1=O (stereo unspecified) | -1.53 | -0.0428 (inactive) | -0.784 (inactive) | 0.123 (inactive) | 0.503 (inactive) | -0.0874 (inactive) | -0.791 (inactive) | -0.688 (inactive) | -1 | 0.579 | 0.947 (inactive) | 0.539 | 0.849 | -2.05 (inactive) | 0.867 (inactive) | 0.509 (inactive) |
| COCCOC(=O)N1C(=O)[C@@]2(c3cc(C#CC4(O)CCCCCC4)ccc31)[C@H](c1ccc(O)cc1)N1[C@H](c3ccccc3)[C@H](c3ccccc3)OC(=O)[C@H]1[C@@H]2C(=O)Nc1nc2ccccc2s1 | -0.181 | -0.213 (inactive) | 0.0851 (inactive) | 0.811 (inactive) | 0.51 (inactive) | 0.443 (inactive) | -0.239 (inactive) | 0.208 (inactive) | -0.815 | 0.0679 | 1.18 (inactive) | 0.708 | -0.326 | -1.3 (inactive) | 0.227 (inactive) | 0.428 (inactive) |
| [N-]=[N+]=NCc1ccccc1[C@H]1OC(c2ccc(OCCCO)cc2)=N[C@@]1(Cc1ccccc1)C(=O)NCc1ccccc1 | 0.294 | -0.223 (inactive) | -0.666 (inactive) | -0.407 (inactive) | 0.702 (inactive) | 0.747 (inactive) | 0.431 (inactive) | 0.0009 (inactive) | -0.34 | 0.58 | 0.212 (inactive) | 0.471 | -2.49 | 2.55 (inactive) | -0.287 (inactive) | -0.083 (inactive) |
| CN1C(=O)C2C=CC(C(O)C3=C[C@H]4C[C@@H](C3)C4(C)C)N(Nc3ccccc3)C2C1=O (stereo partly specified) | -0.3 | 0.0844 (inactive) | -0.419 (inactive) | -0.0435 (inactive) | 2.14 (inactive) | 0.602 (inactive) | -0.328 (inactive) | -0.369 (inactive) | -0.52 | -0.174 | 0.654 (inactive) | 0.151 | 0.821 | -3.75 (inactive) | -0.556 (inactive) | -0.864 (inactive) |
| COCCOC(=O)N1C(=O)[C@@]2(c3cc(C#CCCO)ccc31)[C@H](C(=O)N1CCN(c3ncccn3)CC1)[C@H]1C(=O)O[C@H](c3ccccc3)[C@H](c3ccccc3)N1[C@@H]2c1ccccc1OCCO | 0.906 | 0.674 (inactive) | 0.399 (inactive) | -0.237 (inactive) | -0.116 (inactive) | 1.36 (inactive) | 0.111 (inactive) | -0.776 (inactive) | 0.485 | -0.0312 | 0.954 (inactive) | 0.655 | -2.28 | -1.58 (inactive) | -0.0632 (inactive) | 0.111 (inactive) |
| [N-]=[N+]=NCc1ccccc1[C@@H]1OC(c2ccc(OCCCO)cc2)=N[C@]1(Cc1ccccc1N=[N+]=[N-])C(=O)N1CCOCC1 | -0.54 | -0.532 (inactive) | -1.21 (inactive) | -0.52 (inactive) | 0.727 (inactive) | 0.602 (inactive) | -0.38 (inactive) | -0.265 (inactive) | -1.64 | 0.358 | 0.129 (inactive) | 0.706 | -2.03 | -2.15 (inactive) | 0.0823 (inactive) | 0.515 (inactive) |
| C[C@@H]1ON(c2cccc(C(=O)OC(C)(C)C)c2)[C@H](c2ccc(Br)cc2)[C@H]1C(=O)N1C(=O)OC[C@H]1Cc1ccccc1 | 0.0192 | 0.724 (inactive) | 0.433 (inactive) | 1.17 (inactive) | -0.295 (inactive) | 0.872 (inactive) | -0.741 (inactive) | -0.472 (inactive) | 1.25 | 0.127 | 0.543 (inactive) | 0.615 | -0.829 | -0.923 (inactive) | 0.0511 (inactive) | 0.176 (inactive) |
| C=CCN(Cc1ccccc1)C(=O)C(c1cccs1)N(CCOCCO)C(=O)/C=C\C(=O)O (stereo unspecified) | -0.393 | -1.1 (inactive) | 0.666 (inactive) | -1.37 (inactive) | 0.661 (inactive) | -0.947 (inactive) | 0.441 (inactive) | 1.05 (inactive) | 0.463 | 0.223 | -0.467 (inactive) | -0.573 | -0.205 | -1.25 (inactive) | -1.41 (inactive) | -0.806 (inactive) |
